High-throughput results (PubChem BioAssay)
KB-V1 cytotox: KB-V1 MDR subline cytotoxicity; Potency, µM (series often up to 46.1 µM), most hits filed as cytotoxic; hit rate 3.4% among 400,000; KB-V1 MDR cells viability, CellTiter-Glo, 72 h; AID 1347076; further: potency means the concentration at half of the fitted maximal effect; on the % scale 0 is the no-effect control and ±100 the full control effect; nearly all actives have a fitted effect of over 60% in size
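Cytotoxicity via CellTiter-Glo luminescence after 72 h compound exposure at 37 degrees C. Cells: drug-selected KB-V1 line, DMEM phenol-red free plus 10% FBS. Compounds tested at multiple concentrations; normalized data fitted to concentration-effect curves.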
SW480 rerep: DNA re-replication induction in SW480 cells. hit rate 1.8% among 340,000. Potency, µM (titrated, usually from 46.1 µM), for the others: top-dose re-replication activation, usual class: activators. SW480 DNA re-replication, Hoechst DNA content imaging, 48 h. AID 624297; further: potency means the concentration at half of the fitted maximal effect; % of control where 0% means no effect; nearly all actives have a fitted effect of over 55% in size
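Treated cells incubate 48 hr (37 C, 5% CO2), are stained 40 min with Hoechst, and nuclear fluorescence is enumerated; a rise in nuclei with high DNA signal marks re-replication.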
Giardia killer: Giardia lamblia killing | hit rate 0.15% among 340,000 | Giardia lamblia trophozoite viability | activity change, % at 7.66 µM, hits read low | AID 540267; in the data active means activity change below about -80%; inconclusive means between about -30% and that limit;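 further: parasites exposed to compound for two days anaerobically before the ATP read; on the % scale 0 is the no-effect control and ±100 the full control effect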
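Giardia lamblia trophozoites (100 cells/well) were incubated with compounds for 48 h at 37 deg C under anaerobic conditions. Viability was read as ATP content by one-step luminescence after 15-30 min at room temperature.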
MCF10A rerep: induces DNA re-replication in MCF 10a normal breast cells; MCF 10A DNA re-replication, Hoechst nuclear intensity, 48 h; Potency, µM (top dose mostly 46.1 µM), for the others: at the highest dose activity, positive = re-replication, usual class: activators; hit rate 2.9% among 350,000; further: potency means the concentration at half of the fitted maximal effect; % of control where 0% means no effect; nearly all actives have a fitted effect of over 50% in size
S-ASM inh: inhibitors of human secretory acid sphingomyelinase. placental ASM, HMU-PC fluorogenic substrate, 60 min. hit rate 0.006% among 340,000. P17405. Potency, µM (titrated, usually from 57.5 µM), without a hit: top-dose activity change, negative = inhibition, most hits filed as inhibitors; further: potency means the concentration at half of the fitted maximal effect
Target sequence (P17405 47-631 limits assumed): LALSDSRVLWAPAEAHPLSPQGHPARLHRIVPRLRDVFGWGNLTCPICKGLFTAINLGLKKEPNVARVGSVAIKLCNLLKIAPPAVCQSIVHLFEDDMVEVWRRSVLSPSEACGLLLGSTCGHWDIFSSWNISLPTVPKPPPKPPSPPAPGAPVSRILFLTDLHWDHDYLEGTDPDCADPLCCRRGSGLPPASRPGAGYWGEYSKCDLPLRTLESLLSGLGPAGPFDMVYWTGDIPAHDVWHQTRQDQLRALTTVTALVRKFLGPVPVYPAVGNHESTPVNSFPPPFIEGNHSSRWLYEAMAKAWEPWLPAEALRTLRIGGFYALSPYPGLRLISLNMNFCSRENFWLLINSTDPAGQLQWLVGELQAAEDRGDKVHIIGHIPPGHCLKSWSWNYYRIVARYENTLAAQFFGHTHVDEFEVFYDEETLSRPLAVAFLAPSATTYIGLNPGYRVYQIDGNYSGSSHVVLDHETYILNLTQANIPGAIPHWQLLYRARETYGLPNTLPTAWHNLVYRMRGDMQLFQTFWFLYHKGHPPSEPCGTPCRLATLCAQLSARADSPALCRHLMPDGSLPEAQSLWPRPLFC
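qHTS format. ASM enzyme prepared from human placenta hydrolyses the fluorogenic substrate HMU-PC0 (9 uM final) over 60 min at 37 °C after a 10 min compound preincubation.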
KB-3-1 cytotox: KB-3-1 parental cell cytotoxicity | KB-3-1 viability, CellTiter-Glo ATP luminescence, 72 h | Potency, µM (series often up to 46.1 µM), hits mostly cytotoxic | hit rate 1.4% among 400,000; further: potency means the concentration at half of the fitted maximal effect; on the % scale 0 is the no-effect control and ±100 the full control effect; nearly all actives have a fitted effect of over 60% in size
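Luminescent ATP read-out (CellTiter-Glo) measures survival of drug-naive KB-3-1 cells after 72 h compound exposure at 37 °C. Titration series was screened from lowest to highest concentration, with DMSO vehicle plates as background controls.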
* hit, by the source's call; i = inactive; u = inconclusive; x = no result given; ! = not active in a repeat. An excerpt weighted towards active compounds, which were near 6.9% of everything screened. Unless noted, the call rests on the fitted dose curve; in most records, active means well fitted curve in the direction sought with a large enough effect; inconclusive means small, poorly fitted or top-dose-only effect, or another doubt; inactive means no such curve, though single readings can be large; an effect the other way counts as inactive or inconclusive.

SMILES	KB-V1 cytotox	SW480 rerep	Giardia killer	MCF10A rerep	S-ASM inh	KB-3-1 cytotox
COc1cccc(-c2cnc(C(O)c3c(C)cccc3C)[nH]2)c1 (configuration not stated)	i	x	x	x	x	i
O=C(CNc1ccccc1-c1ccccc1)NCc1ccccc1	16µM*	5%	-14	15%	0%	i
O=C(COc1ccc(Cl)cc1Br)NCC(c1ccco1)N1CCCC1 (configuration not stated)	5.8µM*	-4%	7	11%	6%	i
O=C(Nc1ccn(Cc2c(F)c(F)c(F)c(F)c2F)n1)c1ccc(COc2ccccc2Cl)cc1	i	0%	11	20%	-2%	u
CCCc1c(-c2cccc(Br)c2)ncn1Cc1cccc(-c2ccccc2)c1	16µM*	x	x	x	x	u
C=CCNc1nc2c(c(=O)n(C)c(=O)n2C)n1CCCCCC	1.5µM*	1%	4	15%	-5%	1.5µM*
CC1CCCCC1NC(=O)NC(=O)CCl (configuration not stated)	i	6.5µM*	-16	u	3%	u
CN(C)c1ccc(/C=N/NC(=O)c2ccc3c(c2)OCCO3)cc1	i	-22%	1	-18%	156%	i
O=C(/C=C/c1ccccc1)N1CCC(c2ccccc2)C1 (configuration not stated)	21µM*	-32%	0	-8%	-1%	i
O=C(N/N=C\c1ccccn1)c1ccccc1O	i	-19%	-12	u	3%	i
COc1ccccc1NC(=O)C1=C(C)Nc2nc(SCc3ccccc3F)nn2C1c1cccs1 (configuration not stated)	i	x	x	x	x	i
O=c1oc2c(CN3CCCCC3)c(O)ccc2cc1-c1nc2ccccc2[nH]1	i	17%	3	27%	197%	i
Cc1ccc(-c2nc(P(=O)(c3ccccc3)c3ccccc3)c(N3CCOCC3)o2)cc1	i	27%	8	u	4%	i
COc1ccc(-c2cc(C3C4C=CCC(C)C4C(=O)N3Cc3ccccc3)ccc2F)cc1OC (configuration not stated)	x	x	6	x	x	x
CCCCOC(=O)c1ccc(Nc2nc3ccccc3c3nnc(C)n23)cc1	i	x	x	x	x	i
O=S(=O)(c1ccc(Oc2ccc(Br)cc2)cc1)N1CCOCC1	12µM*	-4%	-15	1%	-5%	i
COc1cc(C(=O)OCC(=O)c2cc(C)n(C)c2C)cc(OC)c1OC	5.2µM*	u	-12	u	0%	u
Cc1ccc2nc3c(cc2c1)c(C)nn3-c1ccccc1	i	7.3µM*	-2	u	i	i
O=C(Cn1nc(-c2ccc(Cl)cc2)ccc1=O)NCCc1ccccc1	i	x	x	x	x	i
CCN(Cc1ccccc1)C(=O)CCc1c(C)nc2c(c(C)nn2-c2ccc(C)c(C)c2)c1C	i	x	x	x	x	i
Cc1cc(C(=O)CSc2nnc(-c3ccccc3)n2C)c(C)n1C	7.3µM*	-8%	-19	-1%	0%	i
CC(=O)N1Cc2ccccc2C(C)CC12CCCCC2 (configuration not stated)	16µM*	3%	9	-1%	-2%	i
CCC1CCCCN1S(=O)(=O)c1ccc(NC(=O)c2cc(=O)c3c(C)cc(C)cc3o2)cc1 (configuration not stated)	u	x	x	x	x	i
CC(=O)C1=C(O)CCC1=NCCc1ccccc1	i	u	11	21µM*	-2%	i
COC(=O)c1cc(CSc2nnc(NC3CCCCC3)s2)oc1C	21µM*	-1%	7	25%	1%	u
Cc1ccc(C)c(N(C)S(=O)(=O)c2ccc3[nH]cc(C(=O)NC4CCCC4)c(=O)c3c2)c1	i	x	x	x	x	i
COc1ccc(OC)c(NC(=O)c2cc(-c3ccc(Cl)s3)nc3ccccc23)c1	i	x	x	x	x	i
C/C(=N\NC(=O)CNc1cccc(Cl)c1C)c1cccs1	i	18µM*	18	20%	-2%	i
